Structures are written as SMILES. Results filed as inconclusive are left out. Where a call stands in place of a potency, no number is given. Active and inactive are the calls of the source. The call rests on the fitted dose curve; in most records, active means well fitted inhibition curve with a large enough effect in the repeat runs; inconclusive means weak or mixed curves; inactive means no such curve, though single readings can be large or run the other way.
Potency means the concentration at half of the fitted maximal effect.

Cytochrome P450 3A4 (Homo sapiens), sequence (P08684 whole entry, looked up): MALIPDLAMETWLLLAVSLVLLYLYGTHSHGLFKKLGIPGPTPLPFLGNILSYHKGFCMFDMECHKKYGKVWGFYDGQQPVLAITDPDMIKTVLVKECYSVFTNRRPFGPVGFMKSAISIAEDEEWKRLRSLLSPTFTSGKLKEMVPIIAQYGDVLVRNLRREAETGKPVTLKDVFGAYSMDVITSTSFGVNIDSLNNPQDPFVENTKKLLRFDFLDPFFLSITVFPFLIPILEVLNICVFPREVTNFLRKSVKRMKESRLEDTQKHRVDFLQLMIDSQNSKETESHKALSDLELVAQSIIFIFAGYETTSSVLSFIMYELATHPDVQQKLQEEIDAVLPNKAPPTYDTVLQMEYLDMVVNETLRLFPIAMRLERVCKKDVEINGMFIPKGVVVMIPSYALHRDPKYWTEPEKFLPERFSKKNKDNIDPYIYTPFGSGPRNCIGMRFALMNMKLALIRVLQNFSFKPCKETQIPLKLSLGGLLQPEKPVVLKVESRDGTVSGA

The target in this test is Cytochrome P450 3A4 (Homo sapiens) (UniProt P08684). Kind of test: Cytochrome P450 Family 3 Subfamily A Member 4 (CYP3A4) small molecule antagonists: luciferase reporter qHTS assay (AID 1671201). Further: nearly all actives have a fitted effect of over 50% in size. As to conditions: P450-Glo CYP3A4 enzyme, luciferin luminescence, 1 h; series mostly up to 115 µM. The gist of the method:
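Compounds in DMSO were pin-transferred onto CYP3A4 enzyme-substrate mix and held 10 min at room temperature. NADPH regenerating solution started the reaction for 1 h; luciferin detection reagent stopped it, and luminescence was read after 20 min.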
A general note: Reporter assays use an easily measured gene product as a stand-in for the process of interest.
Turning to `CC1=C(CC(=O)O)c2cc(F)ccc2/C1=C\c1ccc(S(C)(=O)=O)cc1`, the Potency entry was “inactive”. Still for that read-out and setting: next, `COc1ccccc1OCC(O)COC(N)=O` (configuration not stated): “inactive”; `COc1ccc(S(=O)(=O)Nc2nnc(CC(C)C)s2)cc1`: “inactive”; `CCOC(=O)CS`: “inactive”. Same read-out and setting: as for `OCCN(CCO)c1ccccc1`, the entry is “inactive”; as for `c1ccc(CN(CC2=NCCN2)c2ccccc2)cc1`, “inactive”.

For the compound `O=C(O)c1ccccc1Nc1cc(Cl)ccc1C(=O)O`, the activity change, negative = inhibition is 34.1% [at 23.6 µM] (inactive).

Take `CC(=O)Oc1cc(C(C)C)c(OCCN(C)C)cc1C`: the Potency entry is “inactive”.

As to `C=CCc1cc(OC)c(O)c(C(=O)NCCO)c1`, the Potency entry is “inactive”.

For the compound `CCCCN1C[C@H](O)[C@@H](O)[C@H](O)[C@H]1CO`, the Potency entry was “inactive”. Same read-out and setting: next, `Cc1c(N)cccc1N`: 6.47 µM (active); `O=c1[nH]c(=O)n([C@H]2C[C@H](O)[C@@H](CO)O2)cc1C(F)(F)F`: “inactive”; `Cc1onc(-c2ccccc2)c1C(=O)Cl`: “inactive”.

`C[C@@H](N)C(=O)O`: the Potency result was “inactive”.

As for `C[C@]12CCC(=O)C=C1CC[C@@H]1[C@@H]2CC[C@@]2(C)[C@H]1CC[C@]2(O)C(=O)CO`, the Potency entry is “inactive”. In the case of `CN1[C@@H]2CC[C@H]1CC(OC(=O)c1c[nH]c3ccccc13)C2` (some centres not stated), the Potency result was “inactive”.

Regarding `Cc1ccc([N+](=O)[O-])c(N)c1`, the Potency result was “inactive”.

For the origin of these results see PubChem BioAssay (Tox21).
